This note sets out measurements from the supplement of paper PMC10105736.

Common to all, as to experiment: MAPPIT interaction score (arbitrary units); higher = stronger binary interaction signal, active = hit call of the paper
Experiment [1] deals with CG15514. The conditions noted are these: MAPPIT configuration: N-N.
Experiment [2] deals with CG15529. The conditions noted are these: MAPPIT configuration: N-C; pair source set: screen_4.
The target in experiment [3] is CG15482. To be noted: MAPPIT configuration: N-N; pair source set: screen_1.
For experiment [4], the target named is CG33096. To be noted: MAPPIT configuration: N-N; pair source set: Finley_Y2H.

A number with no mark means an inactive call.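 How the source made its calls: active = MAPPIT score above the 99th percentile of random reference set scores in the same batch; inactive = at or below it.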
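Further: HEK293T cells with Epo stimulation, STAT-responsive firefly luciferase reporter, fold induction versus unstimulated cells divided by the larger fold induction of two negative controls lacking either bait or prey.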

B1: Spt6 (protein)
chain: MAEFLDSEAEESEEEEELDVNERKRLKKLKAAVSDSSEEEEDDEERLREELKDLIDDNPIEEDDGSGYDSDGVGSGKKRKKHEDDDLDDRLEDDDYDLIEENLGVKVERRKRFKRLRRIHDNESDGEEQHVDEGLVREQIAEQLFDENDESIGHRSERSHREADDYDDVDTESDADDFIVDDNGRPIAEKKKKRRPIFTDASLQEGQDIFGVDFDYDDFSKYEEDDYEDDSEGDEYDEDLGVGDDTRVKKKKALKKKVVKKTIFDIYEPSELKRGHFTDMDNEIRKTDIPERMQLREVPVTPVPEGSDELDLEAEWIYKYAFCKHTVSEQEKPESREKMRKPPTTVNKIKQTLEFIRNQQLEVPFIAFYRKEYVKPELNIDDLWKVYYYDGIWCQLNERKRKLKVLFEKMRQFQLDTLCADTDQPVPDDVRLILDSDFERLADVQSMEELKDVHMYFLLNYSHELPRMQAEQRRKAIQERREAKARRQAAAAENGDDAAEAIVVPEPEDDDDPELIDYQLKQASNSSPYAVFRKAGICGFAKHFGLTPEQYAENLRDNYQRNEITQESIGPTELAKQYLSPRFMTTDEVIHAAKYVVARQLAQEPLLRKTMREVYFDRARINIRPTKNGMVLIDENSPVYSMKYVAKKPVSDLFGDQFIKLMMAEEEKLLEITFLEEFEGNACANGTPGDYVEESKALYQLDQFAKHVQEWNKLRAECVQLALQKWVIPDLIKELRSTLHEEAQQFVLRSCTGKLYKWLKVAPYKPQLPPDFGYEEWSTLRGIRVLGLAYDPDHSVAAFCAVTTVEGDISDYLRLPNILKRKNSYNLEEKAQKLADLRKLSDFIKMKKPHIVVIGAESRDAQNIQADIKEILHELETSEQFPPIEVEIIDNELAKIYANSKKGESDFKEYPPLLKQAASLARKMQDPLVEYSQLCDADDEILCLRYHPLQERVPREQLLEQLSLQFINRTSEVGLDINLMVQNSRTINLLQYICGLGPRKGQALLKLLKQSNQRLENRTQLVTVCHLGPRVFINCSGFIKIDTSSLGDSTEAYVEVLDGSRVHPETYEWARKMAIDAMEYDDEETNPAGALEEILESPERLKDLDLDAFAVELERQGFGSKSITLYDIRNELSCLYKDYRTPYTKPSAEELFDMLTKETPDSFYVGKCVTAMVTGFTYRRPQGDQLDSANPVRLDSNESWQCPFCHKDDFPELSEVWNHFDANACPGQPSGVRVRLENGLPGFIHIKNLSDRQVRNPEERVRVSQMIHVRIIKIDIDRFSVECSSRTADLKDVNNEWRPRRDNYYDYVTEEQDNRKVSDAKARALKRKIYARRVIAHPSFFNKSYAEVVAMLAEADQGEVALRPSSKSKDHLTATWKVADDIFQHIDVREEGKENDFSLGRSLWIGTEEFEDLDEIIARHIMPMALAARELIQYKYYKPNMVTGDENERDVMEKLLREEKANDPKKIHYFFTASRAMPGKFLLSYLPKTKVRHEYVTVMPEGYRFRGQIFDTVNSLLRWFKEHWLDPTATPASASASNLTPLHLMRPPPTISSSSQTSLGPQAPYSVTGSVTGGTPRSGISSAVGGGGSSAYSITQSITGYGTSGSSAPGAGVSSSHYGSSSTPSFGAINTPYTPSGQTPFMTPYTPHASQTPRYGHNVPSPSSQSSSSQRHHYGSSSGTGSTPRYHDMGGGGGGGVGGGGGSNAYSMQPHHQQRAKENLDWQLANDAWARRRPQQHQSHQSYHAQQQHHHSQQQPHMGMSMNMGITMSLGRGTGGGGGGGYGSTPVNDYSTGGGHNRGMSSKASVRSTPRTNASPHSMNLGDATPLYDEN
On to B1, for which the MAPPIT interaction score was 2.16 in experiment [1] (pair source set: screen_1) and 1.63 in experiment [1] (pair source set: screen_2).

B2: CG3817 (protein)
chain: MALLTEKRVKKTHAPASDSSPEESDSEGSQNSASEAEGNAGWADSIQKVLKTTKPKTQKKTVLARAKKSQAAVRFQKDAANKKPGFDFEIEKADVKEEDEGDNHEDEKPQASALDATLTKQQRKNVPLQLRVKPSFRDMERERTLRKVATRGVVQFFNAVRIQQKDLQQQLEEAGPLDSRQDAVLNNINKRKFLDVLMSGKRAKSTPVDNAVKKEEQETDDDDEDKGSSGKKKSEWSVLREDFMTNKKIKHWDEEDDDEEGHNDEADDSDYDDGEE
With B2, the MAPPIT interaction score in experiment [2] was 1.02.

B3: trbd (protein)
chain: MCDTKDDAQKWKCETCTYENYPSSLKCTMCQASKPLLNEDIFRLSPAQESCTVAEEAAAVEVAVMSPTPSSTCYSLQPQSQARQSNVADSEKWPCKVCTYLNWPRSLRCVQCCTKRGGEAIERGKKDMDNEADGDRAGEALQALRISGSEENLANKPVQLIGATASHRLSLSRGIDDATHLNNLANASHNQSQSQHRQPVLQQQMQLQLQPQQQRESSSSAAVPPQQQKQCYVSKWACNSCTYENWPRSIKCSMCGKTREREISGSQNDLHASSSLNSQEENQQQLQQPNVDTVSVNNSFNKKHIYQLGSSETINNCDTLQERQERRQRQIRRQVDWQWLNACLGVVENNYSAVEAYLSCGGNPARSLTSTEIAALNRNSAFDVGHTLIHLAIRFHREEMLPMLLDQISGSGPGIKRVPSYVAPDLAADIRRHFANTLRLRKSGLPCHYVQKHATFALPAEIEELPIPIQEQLYDELLDRDAQKQLETPPPALNWSLEITARLSSRMFVLWNRSAGDCLLDSAMQATWGVFDRDNILRRALADTLHQCGHVFFTRWKEYEMLQASMLHFTLEDSQFEEDWSTLLSLAGQPGSSLEQLHIFALAHILRRPIIVYGVKYVKSFRGEDIGYARFEGVYLPLFWDQNFCTKSPIALGYTRGHFSALVPMEPFTRIDGRRDDVEDVTYLPLMDCELKLLPIHFLTQSEVGNEESMMRQWLDVCVTDGGLLVAQQKLSKRPLLVAQMLEEWLNHYRRIAQVITAPFIRRPQITHYSSDGDSDEE
On to B3, for which the MAPPIT interaction score was -0.138 in experiment [3] and 0.0624 in experiment [4].
